Screening results as filed in PubChem BioAssay.
ELG1 genotox: qHTS screen for small molecules that induce genotoxicity in human embryonic kidney (HEK293T) cells expressing luciferase-tagged ELG1; HEK293T ELG1-luciferase reporter, luminescence, 16 h; Potency, µM (top dose mostly 46 µM), inactives show at the highest dose activity change, positive = activation, hits mostly activators; actives 1.3% (n = 330,000); AID 504466, 2011; also: % of control where 0% means no effect; nearly all actives have a fitted effect of over 60% in size
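Cells (2,000/well) expressing the ELG1-luciferase fusion are dosed by pin tool and kept 16 hr at 37 °C, 5% CO2. Signal comes from ONE-Glo luciferase reagent after 30 min at room temperature.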
Rab9 promoter act: qHTS Assay for Rab9 Promoter Activators | Huh7 Rab9 promoter-luciferase reporter, luminescence, 24 h | Potency, µM (series often up to 9.22 µM), for inactives: at the highest dose activation, negative = inhibition, hits mostly activators | actives 2.8% (n = 320,000) | AID 485297, 2010; also: % of control where 0% means no effect; nearly all actives have a fitted effect of over 60% in size
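Stable Rab9-luc Huh7, 1500 cells/well, 2 h settle; cmpd in DMSO, 24 h, 37 °C/5% CO2; luciferase reagent 10 min RT; luminescence.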
Luc counter: Counterscreen for Luciferase (Kinase-Glo TM) Inhibition; Luciferin 4-monooxygenase (Photuris pensylvanica), Q27757; actives 0.28% (n = 200,000); Kinase-Glo luciferase, ATP luminescence, 8 min; Potency, µM (series often up to 38.3 µM), for inactives: top-dose activity change, negative = inhibition, hits mostly inhibitors; also: % is scaled to controls: 0 for no effect and ±100 for the full control effect; nearly all actives have a fitted effect of over 60% in size
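Compound is pinned into ATP-containing buffer (10 uM ATP, imidazole pH 7.2, 7 mM MgCl2). Kinase-Glo luciferase reagent is then added. Light output is recorded following an 8-min room-temperature incubation.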
SMN2 splice up: qHTS Assay for Enhancers of SMN2 Splice Variant Expression; HEK293 SMN2-luciferase splicing reporter, luminescence, 30-36 h; Potency, µM (highest dose often 46.1 µM), without a hit: at the top dose activity change, positive = activation, actives largely listed as activators; actives 2.8% (n = 210,000); also: % of control where 0% means no effect; nearly all actives have a fitted effect of over 55% in size
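qHTS luciferase splicing reporter: luminescence rises when SMN2 exon 7 is included in transfected HEK293 cells. Compound exposure lasted 30-36 h at 37C, with 4.5 mM final sodium butyrate as control, followed by a ONE-Glo read.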
FLuc counter: qHTS profiling assay for firefly luciferase inhibitor/activator using purifed enzyme and Km concentrations of substrates (counterscreen for miR-21 project); Luciferin 4-monooxygenase (Photinus pyralis), P08659; purified FLuc, Km substrates, luminescence inhibition; Potency, µM (doses to about 57.5 µM), for the others: at the top dose activity change, negative = inhibition, actives largely listed as inhibitors; actives 6.9% (n = 360,000);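 also: plate controls were vehicle for no effect and reference inhibitor for full effect; nearly all actives have a fitted effect of over 55% in size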
Target sequence (P08659 whole entry, looked up): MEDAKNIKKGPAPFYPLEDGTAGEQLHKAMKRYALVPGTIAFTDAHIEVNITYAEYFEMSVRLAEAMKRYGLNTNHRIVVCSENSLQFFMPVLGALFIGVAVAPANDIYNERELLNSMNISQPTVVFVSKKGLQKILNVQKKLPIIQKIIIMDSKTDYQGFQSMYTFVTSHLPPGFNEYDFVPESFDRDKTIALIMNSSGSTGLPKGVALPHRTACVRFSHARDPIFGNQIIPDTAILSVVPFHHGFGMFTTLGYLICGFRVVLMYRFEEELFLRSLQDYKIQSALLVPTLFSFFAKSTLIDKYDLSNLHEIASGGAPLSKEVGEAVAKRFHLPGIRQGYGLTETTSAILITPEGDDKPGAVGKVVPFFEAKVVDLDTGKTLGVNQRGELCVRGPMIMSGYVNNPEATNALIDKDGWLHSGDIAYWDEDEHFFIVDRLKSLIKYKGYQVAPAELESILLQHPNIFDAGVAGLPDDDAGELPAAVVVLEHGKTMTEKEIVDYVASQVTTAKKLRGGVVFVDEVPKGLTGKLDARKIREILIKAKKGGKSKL
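Purified P. pyralis luciferase (10nM final) with 10uM D-luciferin and 10uM ATP (Km levels) in 50mM Tris acetate pH 7.5, 10mM Mg acetate, 0.01% Tween-20, 0.05% BSA; qHTS 6-point titration, ~60 µM downward; luminescence read.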
NPC1 prom act: qHTS Assay for NPC1 Promoter Activators; Huh7 NPC1 promoter luciferase reporter, 24 h; AID 485313, 2010; Potency, µM (highest dose often 9.22 µM), for the others: top-dose activation, hits mostly activators; actives 2.4% (n = 320,000); also: % of control where 0% means no effect; nearly all actives have a fitted effect of over 60% in size
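Compounds in DMSO were transferred onto Huh7 NPC1-luciferase reporter cells pre-incubated 2 h; after 24 h at 37 °C, Amplite reagent was dispensed and luminescence recorded 10 min later.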
* marks the source's active call; other numbers are inactive results; ? = inconclusive; . = not tested or not shown; [ ] = dose if it differs, or a comment. An excerpt weighted towards active compounds, which were near 7.5% of everything screened. Calls follow the shape of the dose curve; as a rule, active = well fitted curve in the direction sought with a large enough effect; inconclusive = small, poorly fitted or top-dose-only effect, or another doubt; inactive = no such curve, though single readings can be large; an effect the other way counts as inactive or inconclusive. Potency is read from the fitted curve at half-maximal effect.

SMILES	ELG1 genotox	Rab9 promoter act	Luc counter	SMN2 splice up	FLuc counter	NPC1 prom act
NC(=O)c1ccccc1NC(=O)Cn1nc(Cc2cccnc2)c2ccccc2c1=O	.	.	.	-18.1%	-11.0%	.
CSc1nnc(-c2ccccc2SC)o1	3.0%	1.4%	-1.5%	-0.1%	-7.3%	0.8%
CCOc1ccc(S(=O)(=O)NCCc2cn3ccccc3n2)cc1	12.6%	3.2%	.	.	1.2%	-3.4%
Nc1ccc(C(=O)OCc2nc3ccccc3s2)cc1	?	26.7%	-3.4%	2.0%	16.9µM*	16.6%
CCC(C)NC(=O)CSc1nc2cc3c(cc2c(=O)n1CCCCCC(=O)NCc1ccc2c(c1)OCO2)OCO3 (stereo not given)	.	.	.	.	2.0%	.
CCc1nn2c(=O)cc(COC(=O)c3ccccc3NC(=O)c3ccc(C(C)(C)C)cc3)nc2s1	.	.	.	.	5.36µM*	.
CCOc1ccccc1NC(=O)N(Cc1ccc(C)o1)C1CCN(C(C)=O)CC1	.	.	.	.	1.0%	.
Cc1c(Cc2ccccc2)c(=O)oc2c(C)c(OCC(=O)N3CCC(C(=O)O)CC3)ccc12	1.5%	4.6%	.	.	16.9µM*	0.4%
COc1ccc(/C=C2\SC(=S)N(CCC(=O)Nc3cccc(C(=O)O)c3)C2=O)cc1	7.9%	2.4%	.	.	5.36µM*	18.4%
CC1CN(C(=O)c2cn3ccccc3n2)CC(C)O1 (stereo not given)	-0.9%	-3.1%	-12.6%	-6.5%	12µM*	2.1%
Cc1ccnc(NC(=O)C2CC(=O)N(c3ccc4c(c3)OCCO4)C2)c1 (stereo not given)	0.517µM*	19.8%	.	.	4.78µM*	8.5%
O=C(Nc1ccccn1)c1ccco1	9.0%	?	-7.1%	?	?	?
CCOC(=O)c1cc(C)n(-c2ccccc2)c1C	?	24.6%	.	.	15.1µM*	-0.4%
CCc1cccc(CC)c1N(COC)C(=O)Cn1c(CC)nc2ccccc21	.	.	.	-7.3%	-15.1%	.
CCOC(=O)Cn1cc(Cl)cc(C(=O)Nc2ccccc2)c1=O	5.5%	-1.9%[1.84 µM]	.	.	16.9µM*	-3.7%
CC(=O)Nc1ccc(C(=O)N/N=C/c2ccccc2OCc2ccccc2)cc1	-0.1%	0.1%	0.4%	1.8%	16.9µM*	-8.0%
COc1cccc(NC(=O)C(=O)NCCC2CCCCN2S(=O)(=O)c2cccs2)c1 (stereo not given)	1.0%	29.4%	.	.	10.7µM*	11.3%
CC(=O)c1cccc(NC(=O)c2cc(C(C)C)on2)c1	9.2µM*	4.47µM*	-6.0%	?	6.75µM*	0.631µM*
Cc1nnc(NC(=O)c2ccc(Br)cc2)s1	?	3.16µM*	-4.9%	?	2.69µM*	?
O=C(CCSc1ccc(Cl)cc1)NC1CCCC1	-1.1%	1.9%	.	.	-2.3%	-1.7%
COc1cccc(-c2cc(C(=O)Nc3ccc(F)cc3)[nH]n2)c1	.	.	.	.	1.69µM*	.
COc1cccc(NC(=O)CN(C)C(=O)c2sc3cc(Cl)ccc3c2Cl)c1	-3.0%	0.3%	.	.	4.4%	-2.2%
Cc1ccc2[nH]c(CSc3nnc(NC(=O)c4ccc(Cl)cc4)s3)cc(=O)c2c1	.	.	.	.	-15.2%	.
CO[C@H]1[C@H](O[C@H]2O[C@@H](C)[C@@H](O[C@@H]3C[C@](C)(O)[C@H](O)[C@H](C)O3)[C@@H](N(C)C)[C@@H]2O)[C@@H](CC=O)C[C@@H](C)[C@@H](O[C@H]2CC[C@H](N(C)C)[C@H](C)O2)/C=C\C=C/C[C@@H](C)OC(=O)C[C@H]1O	.	.	2.1%[17.1 µM]	6.1%[20.6 µM]	.	.
